According to PubChem BioAssay (EPA / NIEHS):
Calls of active or inactive are those of the source. The calls were made as follows: active = hit-call score of the fitted dose curve at least 0.9, where 1 is the maximum; inactive = score below 0.9.

Test: CCTE_Shafer_MEA_dev_network_spike_number: CCTE's Neural Network Formation Assay for Number of Network Spikes, Shafer Lab (AID 2284048);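 also: synchronized bursts across electrodes counted on days 5 7 9 12 and integrated as AUC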;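 as to AC50: fit as a loss of signal meaning fewer network spikes than DMSO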
Protocol: CCTE_Shafer_MEA_dev assay is conducted using Axion Biosystems 48 well microelectrode array (MEA) plates and Maestro recording system. Each well of the MEA plate contains a grid of 16 microelectrodes embedded in the culture surface. Electrically active cells, such as neurons, can be cultured over the electrodes, and electrical activity in these cells can be recorded extracellularly. The spontaneous firing of neurons is captured from each electrode on a microsecond timescale providing both temporally and spatially precise data. […] The CCTE_Shafer_MEA_dev assay uses primary cultures of rat cortical neurons. Recordings are made on days post-plating 5, 7, 9 and 12. As these cultures mature over time, neural networks develop functional activity and form cohesive networks in which electrical activity can be highly coordinated. CCTE_Shafer_MEA_dev_network_spike_number is 1 of 19 assay components of the CCTE_Shafer_MEA_dev assay. It measures the number of network spikes (temporally-clustered groups of action potential firing across multiple electrodes) during a recording in a microelectrode array (MEA) using Axion Biosystems Maestro 768 channel amplifier with the AxIS adaptive spike detector. To collapse across multiple recordings made on days post-plating 5, 7, 9 and 12, the trapezoidal area-under-the-curve of the component is calculated.Data from the assay component CCTE_Shafer_MEA_dev_network_spike_number was analyzed into 1 assay endpoint. This assay endpoint, CCTE_Shafer_MEA_dev_network_spike_number, was analyzed in the negative analysis fitting direction relative to DMSO as the negative control and baseline of activity. Using a type of functional reporter, gain or loss-of-signal activity can be used to understand electrical activity.
On the day prior to culture, each well was coated thoroughly with 150 uL of 0.05% polyethyleneimine (PEI, Sigma Cat P3143) in 50 mM HEPES (Sigma Cat H7523) at a pH of 8. The plate was incubated at 37C for one hour. PEI was rinsed out with 500 uL of sterile water three times. Plates were stored at 4C until the day of culture. This culture was plated at a seeding density of 1.5 x 10^5 cells/well on a 48-well MEA plate, prepared as described above. Cells were administered via a 25 uL media/laminin ([…]; Sigma Cat L2020-1MG) drop directly onto the microelectrode array, as adding the cells with the laminin results in better attachment than pre-coating with laminin. After 2 hours, an additional 475 uL of cortical media was added and the cells returned to the incubator. Exposure starts at day 0 of plating and is continued over twelve days of network development until the experiment is terminated. Cells are fed with fresh medium on DIV 5 and 9, following the recordings on those days. The entire volume of media in the well is exchanged and any vehicle or compound treatment is renewed. Complete details are found in OP-NHEERL/ISTD/SBB/TJS/2015-03-r0 (available on request, email shafer.tim@epa.gov). Measurement of the electrical activity is non-invasive, and recordings can be made from the same plate over multiple different days of the culture. In cortical neurons, this allows for the measurement of extracellular action potentials over the period during which networks form in the MEA plate.

| Structure (SMILES) | outcome | AC50 |
| --- | --- | --- |
| CC(C)[C@@H](Nc1ccc(C(F)(F)F)cc1Cl)C(=O)OC(C#N)c1cccc(Oc2ccccc2)c1 (stereo not given in full) | inactive |  |
| FC(F)OCC(F)(F)C(F)(F)F | inactive |  |
| C=CCOC(F)(C(F)(F)F)C(F)(F)F | inactive |  |
| CS(=O)(=O)c1ccc(C(=O)C2C(=O)CCCC2=O)c(Cl)c1COCC(F)(F)F | inactive |  |
| CC(=O)C(F)(F)C(F)(F)F | inactive |  |
| C=CC(F)(C(F)(F)F)C(F)(F)C(F)(F)F (stereo not given) | inactive |  |
| Cc1ccccc1OP(=O)(Oc1ccccc1C)Oc1ccccc1C | inactive |  |
| CNC(=O)CSP(=O)(OC)OC | inactive |  |
| NC(=O)c1ccc(N)nc1 |  | 7.35 µM (active) |
| CCOCn1c(-c2ccc(Cl)cc2)c(C#N)c(Br)c1C(F)(F)F |  | 7.36 µM (active) |
| CC1(C)[C@H](C(=O)O[C@H](C#N)c2cccc(Oc3ccccc3)c2)[C@@H]1/C=C(\Cl)C(F)(F)F |  | 1.35 µM (active) |
| OC(Cc1ccccc1Cl)(Cn1[nH]cnc1=S)C1(Cl)CC1 (stereo not given) |  | 24.4 µM (active) |
| Cc1cc(C(F)(C(F)(F)F)C(F)(F)F)ccc1NC(=O)c1cccc(I)c1C(=O)NC(C)(C)CS(C)(=O)=O | inactive |  |
| CC(F)(F)CC(F)(F)F | inactive |  |
| O=S(=O)(F)C(F)(F)C(F)(F)C(F)(F)C(F)(F)F | inactive |  |
